Assay results reported in PubChem BioAssay.
Activity calls are given as the source filed them.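 The calls were made as follows, unless noted: active = inhibition of the reporter signal at or above 50%; inactive = inhibition below 50%.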

Tests used:
[1] = inhibitors of TNFa-induced NFkB p65 translocation, primary screen, imaging, HUVEC, MLSMR starter and 10KST1 sets (AID 438;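 active = inhibition above 20% together with a positive visual image hit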;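 also: compound added about 3h40 before a 20 min TNFalpha stimulation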;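 as to inhibition: signal is the nuclear over cytoplasmic p65 intensity ratio per well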); conditions: HUVEC TNFa-induced p65 nuclear translocation; cell count: measured here: nuclei count (cytotoxicity indicator), at 2.08 µM; inhibition: at 2 µM, stronger effect = higher value, 0% TNFa-plus-vehicle, 100% no-TNFa wells
[2] = reduction of polyQ htt aggregates in cells – imaging, exon1htt(103Q)mCFP cells, high-content imaging, primary screen (AID 483;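 active = visual image review flags a hit and inhibition of aggregation exceeds 20%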;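 also: compound exposure lasted 3 days before fixation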;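 as to nuclei count: percent of the per-plate median nuclei count of sample wells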); conditions: exon1htt(103Q)mCFP cell line, aggregate imaging, at 2 µM; inhibition of aggregation: stronger effect = higher value; nuclei count: measured here: cell count, toxicity
[3] = endothelial E-selectin expression blockers – imaging, HUVEC, immunofluorescence, MLSMR starter and 10KST1 sets, primary screen (AID 487;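 active = visually confirmed hit in the image check and inhibition above 20%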;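 as to inhibition: signal is fraction of cell area covered by stained E-selectin grains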;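 as to nuclei count: 100% = median nuclei count of all wells on the same plate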); conditions: HUVEC TNFalpha-induced E-selectin immunofluorescence imaging, at 2 µM; inhibition: stronger effect = higher value; nuclei count: measured here: cell number, toxicity
[4] = target: Voltage-gated potassium channel subunit beta-2 (Rattus norvegicus) (UniProt P62483); experiment: inhibitors of rat Kvbeta2 reductase activity – biochemical, NADPH fluorescence, primary screen (AID 622;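 active = fluorescence slope higher than the sample average by over 3 SD, cut at about -0.22 in these data, passing the limit was not always enough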;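 also: slope of raw intensity against log time taken from 70 to 1610 s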); conditions: recombinant KvBeta, 4-cyanobenzaldehyde reduction, at 10 µM, stronger effect = higher value
[5] = target: Voltage-gated potassium channel subunit beta-2 (Rattus norvegicus) (UniProt P62483); experiment: enhancers of rat Kvbeta2 NADPH turnover – biochemical, NADPH fluorescence, primary screen (AID 623;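 active = NADPH fluorescence slope more negative than the mean of all samples by about 3 SD, 99.7% confidence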;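 also: fluorescence intensity change per second fitted from 20 to 320 s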); conditions: Recombinant KvBeta, NADPH fluorescence decrease slope, 10 min; at 10 µM; stronger effect = lower value
[6] = target: Alpha-2C adrenergic receptor (Homo sapiens) (UniProt P18825); experiment: compounds altering alpha2C-coupled GIRK flux – cell-based, HEK293 alpha2C/GIRK1/2, thallium flux, primary screen (AID 624;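 active = fluorescence slope after compound addition differing from the mean of all screened samples at 99.7% confidence, in either direction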;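 also: slope of fluorescence ratio to pre-addition baseline per second over 15 to 24 s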); conditions: thallium flux BTC fluorescence, at 10 µM, actives lie on both sides
[7] = blockers of RIG-like receptor reporter activation – cell-based, Sendai virus stimulus, luciferase, 10K MLSCN set, TLR/RLR signaling modifier project, primary screen (AID 602276;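 active = inhibition at or above 50% at 10 µM; inactive = inhibition below 50%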;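 also: firefly luciferase from ISG56 promoter only with Renilla not read in this screen; 0% = Sendai virus plus DMSO and 100% = medium plus DMSO without virus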); conditions: HEK293 RL24 IRF3 luciferase reporter, at 10 µM, stronger effect = higher value
[8] = TLR3 IRF3 reporter activation blockers – cell-based, poly I:C stimulus, luciferase, 10K MLSCN set, primary screen (AID 602277); conditions: HEK293-TLR3 RL24 IRF3 luciferase reporter, at 10 µM, stronger effect = higher value

Alpha-2C adrenergic receptor (Homo sapiens), sequence (P18825 whole entry, looked up): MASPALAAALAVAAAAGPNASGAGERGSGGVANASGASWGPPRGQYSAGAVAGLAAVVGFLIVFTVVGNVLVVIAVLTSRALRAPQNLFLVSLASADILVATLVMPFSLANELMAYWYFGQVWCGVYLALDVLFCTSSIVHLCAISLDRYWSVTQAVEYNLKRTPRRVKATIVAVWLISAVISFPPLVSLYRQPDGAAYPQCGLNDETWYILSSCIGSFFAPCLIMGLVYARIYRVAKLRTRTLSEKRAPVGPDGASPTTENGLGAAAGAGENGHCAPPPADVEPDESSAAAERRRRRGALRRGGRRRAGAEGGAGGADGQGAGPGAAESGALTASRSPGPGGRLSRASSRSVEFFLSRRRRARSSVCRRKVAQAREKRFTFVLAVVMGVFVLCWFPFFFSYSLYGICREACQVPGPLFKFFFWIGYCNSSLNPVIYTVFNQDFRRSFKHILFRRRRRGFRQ
Voltage-gated potassium channel subunit beta-2 (Rattus norvegicus), sequence (P62483 whole entry, looked up): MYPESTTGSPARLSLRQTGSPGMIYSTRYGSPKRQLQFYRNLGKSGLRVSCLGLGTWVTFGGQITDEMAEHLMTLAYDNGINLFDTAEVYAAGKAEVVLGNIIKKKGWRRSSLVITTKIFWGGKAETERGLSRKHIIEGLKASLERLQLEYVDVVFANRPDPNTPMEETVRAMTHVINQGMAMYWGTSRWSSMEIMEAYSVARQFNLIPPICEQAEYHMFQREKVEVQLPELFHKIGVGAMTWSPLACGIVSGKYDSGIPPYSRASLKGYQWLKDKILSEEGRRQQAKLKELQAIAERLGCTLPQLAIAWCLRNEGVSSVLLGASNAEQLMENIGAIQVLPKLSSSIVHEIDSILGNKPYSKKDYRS

| Compound | cell count [1] | inhibition [1] | inhibition of aggregation [2] | nuclei count [2] [%] | inhibition [3] | nuclei count [3] [%] | fluorescence slope [4] | NADPH fluorescence slope [5] | slope [6] | inhibition [7] | inhibition [8] |
| --- | --- | --- | --- | --- | --- | --- | --- | --- | --- | --- | --- |
| CCOC(=O)Cc1csc(NC(=O)CSc2nnc(C(C)C)n2CC)n1 | 812 | -6.2% (inactive) | 13.4% (inactive) | 89.5 | -33.7% (inactive) | 119 | -0.317 (inactive) | 1.9e-05 (inactive) | 0.00691 (inactive) | 18.4% (inactive) | 21.8% (inactive) |
| O=C(CSc1nc2ccccc2nc1SCC(=O)N1CCOCC1)N1CCOCC1 | 473 | 7.6% (inactive) | 11.3% (inactive) | 93.3 | -239% (inactive) | 115 | -0.354 (inactive) | -4.2e-05 (inactive) | 0.00548 (inactive) | 9.88% (inactive) | 27.5% (inactive) |
| COc1ccc(CC(=O)OCn2nnc3ccccc3c2=O)cc1 | 423 | -7% (inactive) | -25.9% (inactive) | 120 | -7.5% (inactive) | 115 | -0.416 (inactive) | -4.2e-05 (inactive) | 0.00601 (inactive) | 12% (inactive) | 16.4% (inactive) |
| CC(C)C(C(=O)Nc1ccc2c(c1)OCO2)N1C(=O)c2ccccc2C1=O (centres undefined) | 696 | -1% (inactive) | 10.6% (inactive) | 109 | 77.1% (active) | 85 | -0.411 (inactive) | -8.9e-05 (inactive) | 0.00641 (inactive) | 14.6% (inactive) | 25.5% (inactive) |
| Cc1ccccc1CN1CCN(C(=O)c2cccc(F)c2)CC1 | 284 | -13% (inactive) | 14.5% (inactive) | 91.7 | 2.5% (inactive) | 119 | -0.411 (inactive) | -1.4e-05 (inactive) | 0.00429 (inactive) | 7.31% (inactive) | 12% (inactive) |
| Cn1c(CN2CCOCC2)nnc1SCC(=O)NCCc1ccccc1 | 444 | -1% (inactive) | 0.2% (inactive) | 118 | -161% (inactive) | 210 | -0.613 (inactive) | 6.8e-06 (inactive) | 0.00528 (inactive) | -8.38% (inactive) | -42.9% (inactive) |
| CCOc1ccc(C2C(C(=O)OC)=CN(CCOC)C=C2C(=O)OC)cc1 | 298 | 6% (inactive) | -3.4% (inactive) | 105 | -6% (inactive) | 110 | -0.141 (inactive) | -8.2e-06 (inactive) | 0.00651 (inactive) | -9.2% (inactive) | 7.51% (inactive) |
| Oc1ccc(Nc2nc(-c3ccc(O)cc3)cs2)cc1 | 277 | 15.1% (inactive) | 18.9% (inactive) | 71.8 | -20.5% (inactive) | 124 | -0.429 (inactive) | -4.3e-05 (inactive) | 0.00332 (inactive) | -43% (inactive) | -59.8% (inactive) |
| CC(=O)Nc1sc2c(c1C#N)CCCCC2 | 349 | 0.8% (inactive) | 12.1% (inactive) | 78.3 | -76.6% (inactive) | 115 | -0.396 (inactive) | -5.5e-05 (inactive) | 0.00723 (inactive) | -1.89% (inactive) | -4.1% (inactive) |
| C=Cn1c(N2CCOCC2)nc2c1c(=O)[nH]c(=O)n2C | 719 | 0.9% (inactive) | -2.7% (inactive) | 62.9 | 21.8% (inactive) | 115 | -0.412 (inactive) | -2.2e-05 (inactive) | 0.00579 (inactive) | 20% (inactive) | 20.4% (inactive) |
| O=C(CSc1nnnn1C1CCCC1)N1CCN(C(=O)c2ccco2)CC1 | 367 | -10.3% (inactive) | 2% (inactive) | 105 | -54.2% (inactive) | 107 | -0.483 (inactive) | -2.2e-05 (inactive) | 0.00599 (inactive) | -2.14% (inactive) | 16.4% (inactive) |
| COCCNC(=O)C(c1cccs1)N(C(=O)Cn1nnc2ccccc21)c1ccccc1 (centres undefined) | 385 | 5.9% (inactive) | 0.7% (inactive) | 98.9 | 24.6% (inactive) | 93.8 | -0.506 (inactive) | -1.1e-05 (inactive) | 0.00629 (inactive) | 10.7% (inactive) | 6.48% (inactive) |
| Cc1cc(C(=O)Nc2ccc(S(=O)(=O)Nc3onc(C)c3C)cc2)cs1 | 608 | -3% (inactive) | 15.4% (inactive) | 94.1 | -17.7% (inactive) | 105 | -0.361 (inactive) | -5e-05 (inactive) | 0.00493 (inactive) | 5.43% (inactive) | 8.03% (inactive) |
| CCOC(=O)c1c(COC(=O)c2ccco2)nc2ccccc2[n+]1[O-] | 570 | 8.9% (inactive) | 8.4% (inactive) | 107 | -31.9% (inactive) | 120 | -0.392 (inactive) | -4.6e-05 (inactive) | 0.00397 (inactive) | 17.9% (inactive) | 15.1% (inactive) |
| C=C(C)COc1ccc(-c2nc(N)ncc2-c2ccc(OC)cc2)c(O)c1 | 278 | -9.5% (inactive) | 24.6% (inactive) | 69.5 | -120% (inactive) | 111 | -0.433 (inactive) | -2.4e-05 (inactive) | 0.00614 (inactive) | 5.72% (inactive) | 27.1% (inactive) |
| C=CCSc1nnc(Cc2c(C)[nH]c3ccccc23)o1 | 800 | 3.5% (inactive) | 20.5% (inactive) | 92.7 | -15.9% (inactive) | 118 | -0.427 (inactive) | -6e-05 (inactive) | 0.00499 (inactive) | 7.53% (inactive) | 15% (inactive) |
| C1=Nc2c(NCc3ccccc3)ncnc2Oc2ccccc21 | 305 | -0.2% (inactive) | 3.8% (inactive) | 98.1 | -17.3% (inactive) | 112 | -0.502 (inactive) | -2.6e-05 (inactive) | 0.00376 (inactive) | -11.5% (inactive) | 1.46% (inactive) |
| COc1ccc(OC)c2[nH]c(=O)c(CCNC(=O)CC(C)C)cc12 | 325 | -12.8% (inactive) | 2% (inactive) | 91.9 | 62.7% (active) | 89.8 | -0.508 (inactive) | -4.7e-05 (inactive) | 0.00505 (inactive) | -1.86% (inactive) | 2.61% (inactive) |
| Cc1ccc(-c2nc(N)n(C(=O)c3cccnc3)n2)cc1 | 359 | 5.5% (inactive) | -19.9% (inactive) | 113 | -110% (inactive) | 109 | -0.339 (inactive) | -5.3e-06 (inactive) | 0.00801 (inactive) | 0.795% (inactive) | 22.5% (inactive) |
